High-throughput results (PubChem)
In the library only some 2.6% were active in any assay of this set; here they are far more common.
GPR7 antagonist: blocks human GPR7 receptor signaling; 290,000 tested, 1.1% active; GPR7-expressing cells, fluorescence antagonist assay; AID 1861; inhibition, % at 4.4 µM; in the data active = inhibition above about 16%, passing the limit was not always enough;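 also: cells stimulated with the agonist NPW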
Target sequence (P48145 whole entry, looked up): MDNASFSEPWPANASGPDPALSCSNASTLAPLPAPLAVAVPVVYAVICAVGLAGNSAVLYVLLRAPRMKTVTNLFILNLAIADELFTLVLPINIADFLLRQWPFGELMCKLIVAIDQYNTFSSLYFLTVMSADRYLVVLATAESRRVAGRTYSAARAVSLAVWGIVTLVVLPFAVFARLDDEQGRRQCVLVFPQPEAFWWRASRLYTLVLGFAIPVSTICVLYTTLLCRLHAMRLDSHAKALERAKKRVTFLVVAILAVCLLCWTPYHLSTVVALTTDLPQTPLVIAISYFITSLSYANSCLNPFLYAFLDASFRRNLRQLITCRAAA
BaF3 tox: reduces parental Ba/F3 cell viability, JAK2V617F counter-screen; 220,000 tested, 1.1% active; CellTiter-Glo ATP luminescence; inhibition, % at 5.6 µM;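 active = inhibition above a per-campaign cutoff, the mean inhibition of all tested compounds plus 3 SD, cut at about 27% in these data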
DNA FID counter: displaces DNA intercalator in HCV helicase counter-screen; DNA fluorescent intercalator displacement, fluorescence; 290,000 tested, 0.17% active; inhibition, % at 7.9 µM; in the data active = inhibition above about 37%;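 also: higher means more ethidium bromide displaced from hairpin DNA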
IEC-6 tox-1: counter-screen for KLF5 inhibitors: cytotoxicity in IEC-6 cells. IEC-6 cytotoxicity, luminescence viability. inhibition, % at 5 µM. 290,000 tested, 0.78% active. AID 1825; in the data active = inhibition above about 22%
Ba/F3 V617F tox: reduce viability of Ba/F3 cells dependent on JAK2V617F | Ba/F3 EpoR-JAK2V617F viability, ATP luminescence | inhibition, % at 5.6 µM | 220,000 tested, 1.1% active | AID 1446;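 active = inhibition above the campaign mean plus 3 SD over all tested compounds, cut at about 24% in these data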;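 also: cytokine-independent growth of Ba/F3 cells driven by EpoR plus mutant JAK2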
KLF5 inhibitor: suppresses KLF5 promoter-driven expression; DLD-1 KLF5 promoter-luciferase reporter, luminescence; inhibition, % at 5 µM; 290,000 tested, 0.23% active; AID 1700;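 active = inhibition above a per-plate limit of that plate's mean compound inhibition plus 3 SD, cut at about 60% in these data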;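 also: higher means less KLF5 promoter-driven luciferase light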
KLF5 inh confirm: KLF5 inhibition, confirmation assay; shares compounds with KLF5 inhibitor; inhibition, % at 4 µM; DLD-1 KLF5 promoter firefly luciferase reporter, luminescence; 610 tested, 79% active; AID 1834;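 active = inhibition above a set limit taken from the earlier primary screen, cut at about 63% in these data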
IEC-6 tox-2: rat IEC-6 cytotoxicity, KLF5 inhibitor counter-screen. 610 tested, 56% active. IEC-6 rat intestinal cells, viability luminescence. inhibition, % at 4 µM. shares compounds with KLF5 inhibitor; in the data active = inhibition above about 23%;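 also: cells exposed to compounds for 48 hours before viability read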
Of the large screens only hits and unclear results are named; the others gave an inactive call (follow-up assays come after a bar, where shown).

O=C(Nc1nccs1)c1cc2c(s1)CCCCC2	KLF5 inhibitor 75.5 | KLF5 inh confirm 70.1 | IEC-6 tox-2 inactive
O=C1CCCN1c1ccc(S(=O)(=O)NCCOc2ccccc2)cc1	none
CC1=C(C(=O)Nc2ccc(CC(=O)NCc3ccccc3C)cc2)SCCO1	none (no result: BaF3 tox, Ba/F3 V617F tox)
CC(=O)N(Cc1ccc(F)cc1)C1=C(NCCc2ccccc2)C(=O)c2ccccc2C1=O	IEC-6 tox-1 54.2, KLF5 inhibitor 78.8 | KLF5 inh confirm inactive | IEC-6 tox-2 inactive
C/C(=N\OCc1cccc(C(=O)O)c1)c1ccc(Cl)cc1	KLF5 inhibitor 64.1 | KLF5 inh confirm inactive | IEC-6 tox-2 inactive
O=C1c2cccc3cc([N+](=O)[O-])cc(c23)C(=O)N1CCN1CCCC1	BaF3 tox 104.0, DNA FID counter 71.6, IEC-6 tox-1 99.8, Ba/F3 V617F tox 99.0 | KLF5 inh confirm inactive | IEC-6 tox-2 97.7
O=[N+]([O-])c1ccc2c(c1)C(O)n1ncnc1S2 (configuration not stated)	none
O=C(Nc1cccc2c1C(=O)NC2=O)c1ccccc1[N+](=O)[O-]	none
CC(C)OC(=O)c1ccc(NC(=O)c2ccccc2)cc1	none
Cc1ccccc1Cc1c(C)nc2c(C(=O)NCc3ccco3)cnn2c1C	none
O=C(/C=C/c1ccccc1)Nc1cccc(C(=O)O)c1	KLF5 inhibitor 102.3 | KLF5 inh confirm 101.1 | IEC-6 tox-2 inactive
Cc1ccc(S(=O)(=O)N2CCOCC2)cc1C(=O)NCc1ccco1	none
CN1C(=O)c2ccc(NC(=O)CSc3ccccc3)cc2C1=O	none (no result: BaF3 tox, Ba/F3 V617F tox)
COc1cc(CNc2ccc(S(N)(=O)=O)cc2)ccc1OCC(=O)NC1CCCCC1	KLF5 inhibitor 75.2 | KLF5 inh confirm inactive | IEC-6 tox-2 inactive
COc1ccccc1NC1=C(N2CCCCC2)C(=O)c2ccccc2C1=O	BaF3 tox 99.9, Ba/F3 V617F tox 100.5, KLF5 inhibitor 80.5 | KLF5 inh confirm 89.6 | IEC-6 tox-2 inactive
O=C(Nc1ccc(F)c([N+](=O)[O-])c1)c1cccs1	none
CCN(CC)C(=O)CSc1nc2ccccc2c(=O)n1CCC(=O)N1CCN(c2ccccc2)CC1	none
O=C1C(Nc2ccccc2)=C(N2CCCCC2)C(=O)c2ccccc21	BaF3 tox 102.5, Ba/F3 V617F tox 97.9, KLF5 inhibitor 63.8 | KLF5 inh confirm 72.6 | IEC-6 tox-2 inactive
O=C(NCc1cccc(Cl)c1)c1ccc2nc[nH]c2c1	none
CCOC(=O)Cn1nc(C)n(-c2c(C)cccc2C)c1=O	none
O=[N+]([O-])c1nn(-c2ccc3c(c2)OCCO3)n(O)c1=Nc1ccccc1	KLF5 inhibitor 72.4 | KLF5 inh confirm 81.6 | IEC-6 tox-2 inactive
Oc1ccc(CN2CCc3ccccc3C2)c2cccnc12	BaF3 tox 76.7, Ba/F3 V617F tox 75.3, KLF5 inhibitor 70.8 | KLF5 inh confirm 62.7 | IEC-6 tox-2 inactive
Nc1ncnc2c1ncn2[C@H]1C[C@H](O)[C@@H](COP(=O)(O)O)O1	KLF5 inhibitor 74.8 | KLF5 inh confirm inactive | IEC-6 tox-2 inactive
Cc1ccc(OCC(=O)Nc2ccc([N+](=O)[O-])cc2)cc1	none
Cc1c(N=C/C=C2\N(C)c3ccccc3C2(C)C)c(=O)n(-c2ccccc2)n1C	none
Cc1n[nH]c(C)c1S(=O)(=O)N1CCC(C(=O)Nc2cccc(F)c2)CC1	none (no result: BaF3 tox, Ba/F3 V617F tox)
CC1CCN(c2ccc(-c3cccs3)nn2)CC1	KLF5 inhibitor 97.6 (no result: BaF3 tox, Ba/F3 V617F tox) | KLF5 inh confirm 85.9 | IEC-6 tox-2 inactive
CC1CCN(S(=O)(=O)c2ccc(NC(=O)CNC3CCCCC3)cc2)CC1	none (no result: BaF3 tox, Ba/F3 V617F tox)
COc1ccc(-c2nc(-c3ccccn3)no2)cc1	BaF3 tox 35.0, IEC-6 tox-1 27.6, Ba/F3 V617F tox 34.1, KLF5 inhibitor 109.9 | KLF5 inh confirm 102.8 | IEC-6 tox-2 44.6
Cc1ccc2occ(/C=N/NC(=O)c3ccccc3O)c(=O)c2c1	KLF5 inhibitor 63.9 (no result: BaF3 tox, Ba/F3 V617F tox) | KLF5 inh confirm inactive | IEC-6 tox-2 inactive
O=C(O)c1cccc(NC2=C(Cl)C(=O)c3ccccc3C2=O)c1	none
COc1ccc(-c2cc(C)no2)cc1S(=O)(=O)N(C)c1ccc(C)c(C)c1	none (no result: BaF3 tox, Ba/F3 V617F tox)
Cc1ccc(S(=O)(=O)ON=C2CCN(S(=O)(=O)c3ccccc3)CC2)cc1	none
